Among the data in PubChem BioAssay are z-score values, retold here.

The structures appear in SMILES notation. Calls of active or inactive are those of the source.

Assay [1] is described as follows: A549 cell viability effects, profiling panel, calcein-AM fluorescence, 48 h, basal (AID 1162). To be noted: higher = more signal.
Assay [2] is described as follows: adipocyte viability effects, profiling panel, cell-based, 3T3-L1 adipocytes, calcein-AM fluorescence, 48 h, basal (AID 1163). To be noted: 3T3-L1 adipocytes viability, higher = more signal.
Assay [3] is described as follows: HepG2 cell viability effects, profiling panel, calcein-AM fluorescence, 48 h, basal (AID 1164). To be noted: higher = more signal.
Assay [4] can be described thus: MM1S cell viability effects, profiling panel, calcein-AM fluorescence, 48 h, basal (AID 1165).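 Also: viability of MM1S multiple myeloma cells under basal unstimulated conditions.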 Conditions: higher = more signal.
Assay [5] in a line: basal RPMI8226 viability, no added stimulus, profiling panel, cell-based, calcein-AM fluorescence, 48 h, PK04 Diversity Set (AID 1166).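 Also: cells grown under basal conditions without added stimulus.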 To be noted: RPMI8226 myeloma viability, higher = more signal.
A short description of assay [6]: basal HepG2 mitochondrial membrane potential changes, profiling panel, cell-based, JC-1 fluorescence, 24 h, 100 nL compound (AID 1167). Conditions: higher = more signal.
Assay [7] is described as follows: basal 3T3-L1 adipocyte mitochondrial potential changes, profiling panel, cell-based, JC-1 fluorescence, 3T3-L1 adipocytes, 24 h, 100 nL compound (AID 1168). Conditions: JC-1 mitochondrial fluorescence, higher = more signal, called active from +8 up or from −8 down.
The nature of assay [8]: basal RPMI8226 mitochondrial membrane potential changes, profiling panel, cell-based, JC-1 fluorescence, 24 h, 100 nL compound (AID 1169). Conditions: RPMI8226 myeloma, JC-1 mitochondrial potential fluorescence, higher = more signal.
Assay [9] in a line: basal MM1S mitochondrial membrane potential changes, profiling panel, cell-based, JC-1 fluorescence, 24 h, 100 nL compound (AID 1170). Conditions: higher = more signal.
Assay [10] is described as follows: A549 lung cancer cell viability effects, profiling panel, resazurin fluorescence, 24 h, PK04 Diversity Set (AID 1171). To be noted: higher = more signal, called active from +8 up or from −8 down.
Also: test concentration not given here.

Turning to `C=C(COC)/C(=C/C[C@@H](OC(C)=O)c1ccccc1OCCO)c1cnc2ccccc2c1`, the z-score in [1] is 0.106; in assay [2], 1.5; in [3], -0.268; in assay [4], -2.48; in assay [5] it was -1.14; in assay [6], 0.23. The z-score in assay [7] is -0.433 (inactive); in assay [8] it was 0.328; in assay [9], 1.4; in [10], -1.69 (inactive).
For the molecule `O=C1C[C@@](C(=O)NC2CC2)(c2ccc([N+](=O)[O-])cc2)[C@@H](c2ccc(CO)cc2)N1C1CCCCC1`, the z-score in assay [1] was 1.91; in [2] it was 1.24; in [3], -0.0212; in assay [4] it was -0.177; in assay [5] it was -1.3; in assay [6] it was 1.28. Further, the z-score in assay [7] is 0.0821 (inactive); in assay [8], -0.00601; in assay [9], -1.18; in [10], 1.04 (inactive).
Take `CC(C)C[C@H]1NC(=O)C([C@@H](C)OCc2ccccc2)NC(=O)[C@@]23C(=O)N[C@@H](Cc4ccccc4)C2[C@H](C)[C@@]2(C)O[C@H]2C3/C=C/C/C=C\CNC1=O` (stereo not given in full): the z-score in assay [1] is -0.469; in assay [2], 1.9; in assay [3], -0.3; in [4], -0.936; in assay [5], -1.53; in assay [6] it was 0.169. Moreover, the z-score is 0.679 (inactive) in assay [7], -0.872 in [8], 0.277 in assay [9] and 0.154 (inactive) in assay [10].
`NC(=O)NCC#Cc1ccc2c(c1)[C@]1(C(=O)N2)[C@H](c2ccc(OCCO)cc2)N2[C@H](c3ccccc3)[C@H](c3ccccc3)OC(=O)[C@H]2[C@@H]1C(=O)O`: the z-score in assay [1] was -0.295; in assay [2], 1.09; in [3], -0.21; in assay [4] it was -1.9; in assay [5], 0.111; in assay [6], -1.9. The z-score is -0.469 (inactive) in assay [7], -0.278 in [8], -1.08 in [9] and 0.253 (inactive) in [10].
In the case of `CCOC(=O)C[C@H]1[C@H](OC(=O)c2ccccc2-c2ccccc2)[C@@H](NC(=O)C2CCCCC2)c2cc(OCCCO)ccc2N1C(=O)c1ccc2ccccc2n1`, the z-score is 0.448 in assay [1]; -0.87 in [2]; 0.581 in [3]; -0.742 in [4]; -1.3 in assay [5]; -0.28 in assay [6]. The z-score was 1.19 (inactive) in assay [7], -0.21 in assay [8], -0.621 in [9] and -0.417 (inactive) in assay [10].
Consider `COc1cc(C(O)C2C=CC3C(=O)N(c4ccccc4)C(=O)C3N2Nc2ccccc2)cc(OC)c1OC` (stereo not given), for which the z-score was -0.591 in assay [1]; -1.66 in assay [2]; -0.342 in assay [3]; 0.294 in assay [4]; -0.0482 in [5]; -2.43 in assay [6]. Also, the z-score was -1.22 (inactive) in assay [7], -0.953 in assay [8], -0.116 in [9] and -0.427 (inactive) in assay [10].
`[N-]=[N+]=Nc1ccccc1[C@@H]1OC(c2ccc(OCCCO)cc2)=N[C@]1(Cc1ccccc1)C(=O)NCCN1CCOCC1`: the z-score in assay [1] is -0.975; in assay [2] it was 1.29; in assay [3], -0.876; in assay [4] it was -2.37; in [5] it was -4.18; in assay [6], 0.153. In addition, the z-score in assay [7] was -0.0447 (inactive); in [8] it was -1.26; in [9], -0.469; in [10], -0.908 (inactive).
`COC(=O)C(CC#Cc1ccc2c(c1)[C@]1(C(=O)N2)[C@H](c2ccc(OCCO)cc2)N2[C@H](c3ccccc3)[C@H](c3ccccc3)OC(=O)[C@H]2[C@@H]1C(=O)N1CCCCCCC1)C(=O)OC`: the z-score in [1] was 0.996; in assay [2] it was 0.915; in assay [3], 0.846; in [4], 0.491; in assay [5], -1.88; in [6], -0.386. Further, the z-score is -1.82 (inactive) in assay [7], -1.08 in assay [8], -1.36 in [9] and -0.387 (inactive) in [10].
Consider `CC(C)NC(=O)[C@@]1(c2ccc([N+](=O)[O-])cc2)CC(=O)N(CC23CC4CC(CC(C4)C2)C3)[C@@H]1c1ccc(CO)cc1`, for which the z-score in assay [1] is -1.34; in assay [2] it was 0.999; in assay [3], -1.72; in assay [4] it was -2.06; in assay [5], -3.8; in assay [6], -1.38. For the same molecule, the z-score in assay [7] was -0.959 (inactive); in [8], -0.6; in assay [9] it was -0.24; in assay [10] it was -2.03 (inactive).
In the case of `COCCOC(=O)N1C(=O)[C@@]2(c3cc(C#CCCO)ccc31)[C@H](C(N)=O)[C@H]1C(=O)O[C@H](c3ccccc3)[C@H](c3ccccc3)N1[C@@H]2c1ccccc1OCCO`, the z-score is -0.21 in assay [1]; -0.0387 in assay [2]; -0.16 in assay [3]; -1.87 in [4]; -2.92 in [5]; -0.529 in [6]. The z-score in assay [7] is 0.181 (inactive); in [8], -0.821; in assay [9], -1.47; in [10], -0.191 (inactive).
Consider `CC(C)=CCCC=C(C)C(O)C1C=CC2C(=O)N(c3ccccc3)C(=O)C2N1Nc1ccc(C#N)cc1` (stereo not given), for which the z-score was 1.46 in assay [1]; 0.464 in [2]; 1.47 in assay [3]; -1.65 in [4]; -1.92 in assay [5]; -0.428 in assay [6]. The z-score is -0.926 (inactive) in [7], -0.483 in assay [8], -1.29 in assay [9] and -1.18 (inactive) in assay [10].
Turning to `CC(C)C[C@@H]1NC(=O)[C@@H]2C[C@H](C(=O)NCCCCCCNC(=O)CS)[C@H](c3cccc(OCCO)c3)N2C1=O`, the z-score was 0.028 in assay [1]; -0.0252 in assay [2]; 0.134 in assay [3]; -0.505 in assay [4]; -0.587 in assay [5]; -0.946 in [6]. Also, the z-score in assay [7] is -0.185 (inactive); in [8] it was -0.217; in assay [9], -0.165; in [10], 0.457 (inactive).
Consider `CCCC=C(CCC)[C@@H](NC(=O)c1ccc(C(F)(F)F)cc1)c1ccc(C(F)(F)F)cc1`, for which the z-score in assay [1] was -1.88; in [2], -0.0493; in assay [3] it was -0.751; in assay [4], -1.53; in assay [5] it was -3.65; in [6], 4.85. The z-score in assay [7] is 0.216 (inactive); in [8], -0.235; in [9] it was -0.678; in [10], 0.949 (inactive).
With `C=CCOC(=O)[C@H]1[C@@H]2C(=O)O[C@@H](c3ccccc3)[C@@H](c3ccccc3)N2[C@@H](c2ccc(OCCOC(=O)[C@H]3C[C@H]4C(=O)N[C@@H](CC(C)C)C(=O)N4[C@H]3c3ccc(O)cc3)cc2)[C@]12C(=O)Nc1ccccc12`, the z-score in assay [1] was 0.0118; in assay [2], -0.382; in assay [3] it was 0.414; in [4], 0.178; in assay [5], 0.34; in assay [6] it was -1.78. The z-score is 1.05 (inactive) in assay [7], -0.485 in assay [8], -1.19 in assay [9] and 1.96 (inactive) in assay [10].
